Measurements as given in PubChem BioAssay AID1159580 (chemical genetic matrix, 2015).
Values joined by “and” are separate entries in the source; they are usually repeats but may differ in a detail not shown here. Identical values can stand only once. About 2,000 (36%) of roughly 5,500 compounds were called active. Inconclusive results (about 18%) are left out. No stated cut-off is given here; in the data, active means normalized growth mostly below about 0.91 (no sharp cut-off); inconclusive means no clear call, values can overlap the other calls; inactive means mostly above about 0.92. Some of the results follow. The source holds several records for some structures; these can differ, active in one and inactive in another.

Test: chemical genetic growth profiling, strain panel (AID 1159580);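 further: tested at 20 µM; growth read once vehicle control cultures reached saturation at 30 °C; 1 = growth at the plate median or of vehicle wells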
Details: growth OD

## COC(=O)C1=C(C)NC(C)=C(C(=O)OC)C1c1ccccc1[N+](=O)[O-]
S. cerevisiae deletion strains, locus YKL009W, strain mrt4, stronger effect = lower value
  normalized growth: 0.959 (inactive)
S. cerevisiae deletion strains, locus YKL068W, stronger effect = lower value
  normalized growth: 0.965 (inactive)
S. cerevisiae deletion strains, locus YKL085W, strain MDH1 (second series), stronger effect = lower value
  normalized growth: 0.956 (inactive)
S. cerevisiae deletion strains, locus YKL085W, strain MDH1, stronger effect = lower value
  normalized growth: 0.956 (inactive)
S. cerevisiae deletion strains, locus YKL160W, strain elf1, stronger effect = lower value
  normalized growth: 0.901 (active)
S. cerevisiae deletion strains, locus YKL190W, strain CNB1, stronger effect = lower value
  normalized growth: 0.84 (active)
S. cerevisiae deletion strains, locus YKR001C, strain vps1, stronger effect = lower value
  normalized growth: 0.852 (active)
S. cerevisiae deletion strains, locus YKR026C, strain gcn3, stronger effect = lower value
  normalized growth: 0.968 (inactive)
S. cerevisiae deletion strains, locus YKR091W, strain srl3, stronger effect = lower value
  normalized growth: 0.954 (inactive)
S. cerevisiae deletion strains, locus YLL001W, strain dnm1, stronger effect = lower value
  normalized growth: 0.972 (inactive)
S. cerevisiae deletion strains, locus YLL026W, stronger effect = lower value
  normalized growth: 0.946 (inactive)
S. cerevisiae deletion strains, locus YLL041C, strain sdh2, stronger effect = lower value
  normalized growth: 0.931 (inactive)
S. cerevisiae deletion strains, locus YLR027C, strain aat2, stronger effect = lower value
  normalized growth: 0.899 (active)
S. cerevisiae deletion strains, locus YLR039C, strain RIC1, stronger effect = lower value
  normalized growth: 0.535 (active)
S. cerevisiae deletion strains, locus YLR058C, strain SHM2, stronger effect = lower value
  normalized growth: 0.996 (inactive)
S. cerevisiae deletion strains, locus YLR102C, strain apc9, stronger effect = lower value
  normalized growth: 0.977 (inactive)
S. cerevisiae deletion strains, locus YLR113W, strain HOG1, stronger effect = lower value
  normalized growth: 0.942 (inactive)
S. cerevisiae deletion strains, locus YLR221C, strain rsa3, stronger effect = lower value
  normalized growth: 0.893 (active)
S. cerevisiae deletion strains, locus YLR258W, strain gsy2, stronger effect = lower value
  normalized growth: 0.886 (active)
S. cerevisiae deletion strains, locus YLR262C, strain YPT6 (second series), stronger effect = lower value
  normalized growth: 0.44 (active)
S. cerevisiae deletion strains, locus YLR262C, strain YPT6, stronger effect = lower value
  normalized growth: 0.352 (active)
S. cerevisiae deletion strains, locus YLR268W, strain sec22, stronger effect = lower value
  normalized growth: 0.764 (active)
S. cerevisiae deletion strains, locus YLR320W, strain mms22, stronger effect = lower value
  normalized growth: 0.864 (active)
S. cerevisiae deletion strains, locus YLR330W, strain CHS5, stronger effect = lower value
  normalized growth: 0.931 (inactive)
S. cerevisiae deletion strains, locus YLR342W, strain FKS1 (second series), stronger effect = lower value
  normalized growth: 0.643 (active)
S. cerevisiae deletion strains, locus YLR342W, strain FKS1, stronger effect = lower value
  normalized growth: 0.924 (inactive)
S. cerevisiae deletion strains, locus YLR357W, strain rsc2, stronger effect = lower value
  normalized growth: 0.937 (inactive)
S. cerevisiae deletion strains, locus YLR370C, strain arc18, stronger effect = lower value
  normalized growth: 0.942 (inactive)
S. cerevisiae deletion strains, locus YLR371W, strain rom2, stronger effect = lower value
  normalized growth: 0.918 (inactive)
S. cerevisiae deletion strains, locus YLR384C, strain iki3, stronger effect = lower value
  normalized growth: 0.976 (inactive)
S. cerevisiae deletion strains, locus YLR418C, strain cdc73, stronger effect = lower value
  normalized growth: 0.706 (active)
S. cerevisiae deletion strains, locus YML016C, strain PPZ1, stronger effect = lower value
  normalized growth: 0.899 (active)
S. cerevisiae deletion strains, locus YML032C, strain rad52, stronger effect = lower value
  normalized growth: 0.959 (inactive)
S. cerevisiae deletion strains, locus YML120C, strain ndi1, stronger effect = lower value
  normalized growth: 0.976 (inactive)
S. cerevisiae deletion strains, locus YML124C, strain tub3, stronger effect = lower value
  normalized growth: 0.972 (inactive)
S. cerevisiae deletion strains, locus YMR058W, strain fet3, stronger effect = lower value
  normalized growth: 0.231 (active)
S. cerevisiae deletion strains, locus YMR078C, strain ctf18, stronger effect = lower value
  normalized growth: 0.981 (inactive)
S. cerevisiae deletion strains, locus YMR125W, strain sto1, stronger effect = lower value
  normalized growth: 1.02 (inactive)
S. cerevisiae deletion strains, locus YMR129W, stronger effect = lower value
  normalized growth: 0.958 (inactive)
S. cerevisiae deletion strains, locus YMR205C, strain PFK2, stronger effect = lower value
  normalized growth: 0.866 (active)
S. cerevisiae deletion strains, locus YMR223W, strain ubp8, stronger effect = lower value
  normalized growth: 0.839 (active)
S. cerevisiae deletion strains, locus YMR231W, strain pep5, stronger effect = lower value
  normalized growth: 0.81 (active)
S. cerevisiae deletion strains, locus YMR263W, strain SAP30, stronger effect = lower value
  normalized growth: 1 (inactive)
S. cerevisiae deletion strains, locus YMR307W, strain GAS1, stronger effect = lower value
  normalized growth: 0.43 (active) and 0.863 (active)
S. cerevisiae deletion strains, locus YNL067W, strain RPL9B, stronger effect = lower value
  normalized growth: 0.824 (active)
S. cerevisiae deletion strains, locus YNL071W, strain lat1, stronger effect = lower value
  normalized growth: 0.941 (inactive)
S. cerevisiae deletion strains, locus YNL128W, strain TEP1, stronger effect = lower value
  normalized growth: 0.642 (active)
S. cerevisiae deletion strains, locus YNL153C, strain GIM3, stronger effect = lower value
  normalized growth: 0.939 (inactive)
S. cerevisiae deletion strains, locus YNL175C, strain NOP13, stronger effect = lower value
  normalized growth: 1.01 (inactive)
S. cerevisiae deletion strains, locus YNL183C, strain NPR1, stronger effect = lower value
  normalized growth: 0.927 (inactive)
S. cerevisiae deletion strains, locus YNL197C, strain WHI3, stronger effect = lower value
  normalized growth: 0.997 (inactive)
S. cerevisiae deletion strains, locus YNL209W, strain ssb2, stronger effect = lower value
  normalized growth: 0.698 (active)
S. cerevisiae deletion strains, locus YNL224C, strain SQS1, stronger effect = lower value
  normalized growth: 1.02 (inactive)
S. cerevisiae deletion strains, locus YNL233W, strain BNI4, stronger effect = lower value
  normalized growth: 0.845 (active)
S. cerevisiae deletion strains, locus YNL248C, strain rpa49, stronger effect = lower value
  normalized growth: 0.951 (inactive)
S. cerevisiae deletion strains, locus YNL250W, strain rad50, stronger effect = lower value
  normalized growth: 0.944 (inactive)
S. cerevisiae deletion strains, locus YNL271C, strain bni1, stronger effect = lower value
  normalized growth: 0.909 (active)
S. cerevisiae deletion strains, locus YNL298W, strain CLA4, stronger effect = lower value
  normalized growth: 0.953 (inactive)
S. cerevisiae deletion strains, locus YNL307C, strain MCK1, stronger effect = lower value
  normalized growth: 0.903 (active)
S. cerevisiae deletion strains, locus YNL322C, strain KRE1 (second series), stronger effect = lower value
  normalized growth: 1 (inactive)
S. cerevisiae deletion strains, locus YNL322C, strain KRE1, stronger effect = lower value
  normalized growth: 0.918 (active) and 0.978 (inactive)
S. cerevisiae deletion strains, locus YNR049C, strain mso1, stronger effect = lower value
  normalized growth: 0.962 (inactive)
S. cerevisiae deletion strains, locus YNR052C, strain pop2, stronger effect = lower value
  normalized growth: 0.968 (inactive)
S. cerevisiae deletion strains, locus YOL006C, strain TOP1, stronger effect = lower value
  normalized growth: 0.202 (active)
S. cerevisiae deletion strains, locus YOL012C, strain htz1
  normalized growth: 0.327 (inactive)
S. cerevisiae deletion strains, locus YOL147C, strain pex11, stronger effect = lower value
  normalized growth: 0.989 (inactive)
S. cerevisiae deletion strains, locus YOR001W, strain rrp6, stronger effect = lower value
  normalized growth: 0.91 (inactive)
S. cerevisiae deletion strains, locus YOR061W, strain CKA2, stronger effect = lower value
  normalized growth: 0.794 (active)
S. cerevisiae deletion strains, locus YOR069W, strain VPS5, stronger effect = lower value
  normalized growth: 0.906 (active)
S. cerevisiae deletion strains, locus YOR070C, strain gyp1, stronger effect = lower value
  normalized growth: 0.916 (active)
S. cerevisiae deletion strains, locus YOR080W, strain dia2, stronger effect = lower value
  normalized growth: 0.978 (inactive)
S. cerevisiae deletion strains, locus YOR083W, strain WHI5 (second series), stronger effect = lower value
  normalized growth: 1.03 (inactive)
S. cerevisiae deletion strains, locus YOR083W, strain WHI5, stronger effect = lower value
  normalized growth: 0.909 (inactive)
S. cerevisiae deletion strains, locus YOR106W, strain vam3, stronger effect = lower value
  normalized growth: 0.718 (active)
S. cerevisiae deletion strains, locus YOR136W, strain idh2, stronger effect = lower value
  normalized growth: 0.965 (inactive)
S. cerevisiae deletion strains, locus YOR144C, strain elg1, stronger effect = lower value
  normalized growth: 0.99 (inactive)
S. cerevisiae deletion strains, locus YOR184W, strain ser1, stronger effect = lower value
  normalized growth: 0.792 (active)
S. cerevisiae deletion strains, locus YOR231W, strain MKK1, stronger effect = lower value
  normalized growth: 0.999 (inactive)
S. cerevisiae deletion strains, locus YOR265W, strain rbl2, stronger effect = lower value
  normalized growth: 0.903 (active)
S. cerevisiae deletion strains, locus YOR270C, strain vph1, stronger effect = lower value
  normalized growth: 0.884 (inactive)
S. cerevisiae deletion strains, locus YOR290C, strain snf2, stronger effect = lower value
  normalized growth: 0.958 (inactive)
S. cerevisiae deletion strains, locus YOR316C, strain cot1, stronger effect = lower value
  normalized growth: 0.971 (inactive)
S. cerevisiae deletion strains, locus YPL051W, strain arl3, stronger effect = lower value
  normalized growth: 0.748 (active)
S. cerevisiae deletion strains, locus YPL055C, strain LGE1, stronger effect = lower value
  normalized growth: 0.64 (active)
S. cerevisiae deletion strains, locus YPL078C, strain atp4, stronger effect = lower value
  normalized growth: 0.984 (inactive)
S. cerevisiae deletion strains, locus YPL106C, strain sse1, stronger effect = lower value
  normalized growth: 0.932 (inactive)
S. cerevisiae deletion strains, locus YPL240C, strain hsp82, stronger effect = lower value
  normalized growth: 0.9 (active)
S. cerevisiae deletion strains, locus YPL241C, strain CIN2, stronger effect = lower value
  normalized growth: 0.918 (active) and 0.973 (inactive)
S. cerevisiae deletion strains, locus YPL256C, strain CLN2, stronger effect = lower value
  normalized growth: 0.932 (inactive)
S. cerevisiae deletion strains, locus YPR119W, strain clb2, stronger effect = lower value
  normalized growth: 0.981 (inactive)
S. cerevisiae deletion strains, locus YPR141C, strain kar3, stronger effect = lower value
  normalized growth: 0.974 (inactive)
S. cerevisiae deletion strains, locus YPR163C, strain tif3, stronger effect = lower value
  normalized growth: 0.958 (inactive)
S. cerevisiae deletion strains, locus YPR167C, strain met16, stronger effect = lower value
  normalized growth: 0.903 (active)
S. cerevisiae deletion strains, strain wtn01, stronger effect = lower value
  normalized growth: 0.772 (active)
S. cerevisiae strains, strain wild type, stronger effect = lower value
  normalized growth: 0.818 (active)
